Our source for the Potency, activity change, negative = inhibition and activity change, negative = cytotoxicity values is PubChem BioAssay (NCATS).

Inconclusive results are not listed. A number with no mark means an inactive call. Calls of active or inactive are those of the source. Calls come from the whole dose curve; as a rule, active = well fitted curve in the direction sought with a large enough effect; inconclusive = small, poorly fitted or top-dose-only effect, or another doubt; inactive = no such curve, though single readings can be large; an effect the other way counts as inactive or inconclusive.

The test system of one assay is OV90. In words: Primary qHTS to identify gynecologic anti-cancer compounds using libraries of approved drugs and bioactive compounds (AID 1345084). Note: nearly all actives have a fitted effect of over 55% in size. Note: potency is the fitted concentration of half-maximal effect. The settings on record: Gynecologic cancer cell panel viability, ATPlite luminescence, 48 h; series mostly up to 57.5 µM. The procedure, abridged: (§1)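 In this quantitative HTS, cell killing is estimated from loss of ATP-dependent luciferase light. Cells see five compound concentrations over a 48 h exposure.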

The next assay relates to Tov-21-G. Described as above. The note with it: Gynecologic cancer cell panel viability, ATPlite luminescence, 48 h; series mostly up to 57.5 µM. The procedure, abridged: as §1
The test system of another assay is Tov112D. Described as above. The settings on record: Gynecologic cancer cell panel viability, ATPlite luminescence, 48 h; series mostly up to 57.5 µM. A digest of the protocol:
as §1

The nature of assay [1]: qHTS assay to identify inhibitors of the type 1 interferon - major histocompatibility complex class I in skeletal muscle: Counter screen cell viability and HiBit confirmation (AID 1347412). Note: nearly all actives have a fitted effect of over 60% in size. The settings on record: iHSKM muscle cells + IFN-b, HiBiT or CellTiter-Glo, 24 h; Viability; at 45.9 µM (top of the series). The procedure, abridged: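 Duplicate plates, pinned identically: one read for HiBiT-tagged endogenous HLA-B luminescence, the other for ATP-content viability via CellTiter Glo. Cells were genome-engineered human myoblasts given 4 ng/ml IFN-b; compounds 12-pt, 1:3 from 46 uM final; 24 hr exposure.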

For the next assay, the system named is PA-1. Put plainly: Primary qHTS to identify gynecologic anti-cancer compounds using libraries of approved drugs and bioactive compounds (AID 1345084). Note: nearly all actives have a fitted effect of over 55% in size. Note: potency is the fitted concentration of half-maximal effect. The settings on record: Gynecologic cancer cell panel viability, ATPlite luminescence, 48 h; series mostly up to 57.5 µM. A digest of the protocol: as §1
Another assay deals with SKOV3. The assay is described as above. The note with it: Gynecologic cancer cell panel viability, ATPlite luminescence, 48 h; series mostly up to 57.5 µM. A digest of the protocol:
as §1
% is set by controls: 0 for no effect and ±100 for the full control effect.

Consider `CC(=O)N1CCN(CCOc2ccc(C3CCN(C4=Nn5c(nnc5C(F)(F)F)CC4)CC3)cc2)CC1`, for which the Potency entry in the assay with OV90, in the assay on Tov-21-G and with Tov112D was “inactive” in each case.

For the compound `C=C1C(=O)OC2/C=C(\C)CC/C=C(\C)CC(OC(C)=O)C12` (stereo not given), the Potency result in the assay with OV90, in the assay with Tov-21-G and in the assay with Tov112D was “inactive” each time.

Consider `O=C(NCCCNc1nc(Nc2cccc(CN3CCOCC3)c2)ncc1C1CC1)C1CCC1`, for which the Potency result with OV90 and in the assay with Tov112D was “inactive” in each case. For the same compound, the Potency in the assay with Tov-21-G is 15.8 µM (active).

Turning to `O=S(=O)(NCc1cccc2ccccc12)c1cc(Cl)c(Oc2cccc(N3CCNCC3)c2)s1`, the Potency result in the assay on OV90, with Tov-21-G and in the assay with Tov112D was “inactive” each time.

For the compound `CNC(=O)c1cc(Oc2ccc(NC(=O)c3cccc(C(F)(F)F)c3)cc2)ccn1`, the Potency entry in the assay on OV90, with Tov-21-G and with Tov112D was “inactive” throughout.

On to `C[C@H](Nc1ncnc2nc[nH]c12)c1cc2cccc(Cl)c2c(=O)n1-c1ccccc1`, for which the Potency result in the assay with OV90 and in the assay on Tov112D was “inactive” each time. For the same compound, in assay [1], the activity change, negative = inhibition was -19.3%.

On to `CC(=O)O[C@@]12CO[C@@H]1C[C@H](O)[C@@]1(C)C(=O)[C@H](O)C3=C(C)[C@@H](OC(=O)[C@H](O)[C@@H](NC(=O)OC(C)(C)C)c4ccccc4)C[C@@](O)([C@@H](OC(=O)c4ccccc4)C12)C3(C)C` (stereo not given in full), for which the Potency entry with OV90 and in the assay on Tov112D was “inactive” each time.

As for `C=C1C(=O)OC2CC(C)=C(C(C)CCCOC(C)=O)C(OC(=O)CC(C)CC)C12` (stereo not given), the Potency result in the assay with OV90 and in the assay with Tov112D was “inactive” in each case.

As to `C=CC(=O)Nc1cc(-n2c(=O)ccc3cnc4ccc(-c5ccc(NS(C)(=O)=O)cc5)cc4c32)ccc1C`, the Potency result with OV90 and in the assay with Tov112D was “inactive” each time.

Take `NC(=O)N1CCC(CC(=O)N2CCC(C3c4ncc(Br)cc4CCc4cc(Cl)cc(Br)c43)CC2)CC1` (stereo not given): the Potency entry with PA-1, in the assay with SKOV3 and in the assay on Tov-21-G was “inactive” in each case.

With `C=CS(=O)(=O)NC1CCN(C(=O)CNc2cc(I)c(Cl)cc2OC)CC1`, the Potency in the assay with PA-1 was 10 µM (active). The Potency entry with SKOV3 is “inactive”.

Take `COc1cc2ncnc(Nc3ccc(O)c(Br)c3)c2cc1OC`: the Potency entry in the assay on OV90 and in the assay on Tov112D was “inactive” throughout.

For the compound `Cc1nc(NC(=O)N2CCC[C@H]2C(N)=O)sc1-c1ccnc(C(C)(C)C(F)(F)F)c1`, the Potency entry in the assay on PA-1, in the assay with Tov-21-G and in the assay with Tov112D was “inactive” in each case. Further, the Potency in the assay on SKOV3 was 12.6 µM (active).

On to `CCC1C(=O)N(C)c2cnc(Nc3ccc(C(=O)NC4CCN(C)CC4)cc3OC)nc2N1C1CCCC1` (stereo not given), for which the results for the Potency in the assay on PA-1 and in the assay on SKOV3 were 1.78 µM (active) and 6.31 µM (active), respectively.

For the compound `COc1ccc(-c2cc3onc(-c4ccncc4)c3c(=O)n2C)cc1`, the Potency entry in the assay on PA-1 and with Tov-21-G was “inactive” each time. In the assay on SKOV3, the Potency was 1.78 µM (active).

For the compound `C=C1C(=O)O[C@H]2C[C@@H](C)[C@@H]3CCC(=O)[C@@]3(C)C[C@H]12`, the Potency with OV90 was 22.4 µM (active). Further, in the assay on Tov112D, the Potency result is “inactive”.

Regarding `CC1(C)CC[C@]23CO[C@@]4(CCC5[C@@]6(C)CC[C@H](O[C@@H]7OC[C@H](O[C@@H]8O[C@H](CO)[C@@H](O)[C@H](O)[C@H]8O[C@@H]8OC[C@@H](O)[C@H](O)[C@H]8O)[C@H](O)[C@H]7O[C@@H]7O[C@H](CO)[C@@H](O)[C@H](O)[C@H]7O)[C@@](C)(CO)C6CC[C@@]5(C)[C@]4(C)C[C@H]2O)[C@@H]3C1` (stereo not given in full), in the assay on PA-1, the activity change, negative = cytotoxicity is -25.5% [at 11.6 µM].

Regarding `COc1c(C)cnc(Cn2cc(C#CCC(C)(C)O)c3c(Cl)nc(N)nc32)c1C`, the Potency is 0.282 µM (active) with PA-1 and 0.251 µM (active) with SKOV3.

Take `Cc1cc(C(C)Nc2ccccc2C(=O)O)c2nc(N3CCOCC3)cc(=O)n2c1` (stereo not given): the Potency entry in the assay with OV90 and in the assay on Tov112D was “inactive” each time.

`O=C(OC1CN2CCC1CC2)N1CCc2ccccc2C1c1ccccc1` (stereo not given): the Potency entry in the assay on PA-1, in the assay on SKOV3, in the assay on Tov-21-G and with Tov112D was “inactive” in each case.

As to `COc1cc2ncc(-c3ccccc3)nc2cc1OC`, the Potency entry in the assay with OV90 and with Tov112D was “inactive” each time.

For `CO[C@H]1[C@@H](O)[C@H](O[C@H]2CC[C@@]3(C)C(CCC4C3CC[C@]35COC6(COC(=O)C6)C3CCC45O)C2)O[C@@H](C)[C@@H]1OC1OC(CO)C(OC2OC(CO)C(O)C(O)C2O)C(O)C1O` (stereo not given in full), the activity change, negative = cytotoxicity with OV90 was 16.3% [at 11.6 µM]. Moreover, the Potency with Tov112D was 2.82 µM (active).

Turning to `CCN(CC)C(=O)c1ccc(Nc2nc(OCC3CCCCC3)c3[nH]cnc3n2)cc1`, the Potency entry with OV90 and with Tov112D was “inactive” throughout.

Consider `CC(C)S(=O)(=O)NC[C@H](C)c1ccc(-c2ccc(CCNS(C)(=O)=O)cc2)cc1`, for which the Potency entry in the assay with PA-1 and with Tov-21-G was “inactive” each time. Besides, the Potency in the assay on SKOV3 was 17.8 µM (active).
